From PubChem BioAssay (Tox21)
Inconclusive results are not listed. The source made the active and inactive calls. Unless noted, calls come from the whole dose curve; as a rule, active = well fitted curve in the direction sought with a large enough effect in the repeat runs; inconclusive = weak or mixed curves; inactive = no such curve, though single readings can be large; an effect the other way counts as inactive or inconclusive.

Key:
[1] = qHTS assay to identify small molecule agonists of the estrogen receptor alpha (ER-alpha) signaling pathway in the presence of an antagonist - cell viability counter screen (AID 1259386);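 note: cells exposed to compounds for 22 h at 37 °C before the viability read; nearly all actives have a fitted effect of over 30% in size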; note: potency is the fitted concentration of half-maximal effect; for activity change, negative = cytotoxicity: series mostly up to about 92 µM
Method in brief: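 The test measures whether compounds kill ER-alpha reporter cells (VM7Luc4E2) under antagonist co-treatment (ICI-182,780, 10.0nM). Fluorescence from CellTiter-Fluor is read after a 22hr exposure.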

[2] = target: Progesterone receptor (Homo sapiens) (UniProt P06401); experiment: qHTS assay to identify small molecule agonists of the progesterone receptor (PR) signaling pathway (AID 1346784; calls by dose curve; note: nearly all actives have a fitted effect of over 30% in size; note: potency is the fitted concentration of half-maximal effect)
Method in brief: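 Reporter assay, GripTite PR-UAS-bla HEK 293T cells: 16 hr exposure to DMSO-dissolved compounds at 37C, 5% CO2, in steroid-depleted (2% charcoal-stripped FBS) medium; beta-lactamase measured by FRET fluorescence.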

[3] = target: Progesterone receptor (Homo sapiens) (UniProt P06401); experiment: qHTS assay to identify small molecule antagonists of the progesterone receptor (PR) signaling pathway (AID 1346795; active = well fitted inhibition curve with a large enough effect in the signal ratio in the repeat runs, not every such curve was filed as active; the % refers to the signal ratio; note: potency is the fitted concentration of half-maximal effect)
Method in brief: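 Stimulus R5020 at 1 nM final; cells HEK293T PR-UAS-bla; medium with 2% charcoal-stripped FBS; compound exposure 16 hr at 37C, 5% CO2; detection by FRET beta-lactamase substrate, 2 hr, room temperature.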

[4] = qHTS assay to identify small molecule agonists of the progesterone receptor (PR) signaling pathway - cell viability counter screen (AID 1346799; calls by dose curve; note: nearly all actives have a fitted effect of over 45% in size; note: potency is the fitted concentration of half-maximal effect)
Method in brief: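 Multiplexed viability read: CellTiter-Glo luminescence, 30 min RT, following LiveBLAzer FRET measurement on PR-UAS-bla HEK293T cells exposed to compounds 16 hr.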

[5] = qHTS assay to identify small molecule antagonists of the TGF-beta/Smad signaling pathway - cell viability counter screen (AID 1346824); note: nearly all actives have a fitted effect of over 50% in size
Method in brief: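 SBE-bla HEK 293T cells were plated overnight at 37 C, then given compounds in DMSO plus TGF-beta1 (added as 0.25 ng/mL solution) for 5 hr. After the bla read, CellTiter-Glo was added to the same wells and luminescence read after 30 min at room temperature.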

[6] = qHTS assay to identify small molecule agonists of the TGF-beta/Smad signaling pathway - cell viability counter screen (AID 1346829); note: top concentration of the series differs between compounds; nearly all actives have a fitted effect of over 45% in size
Method in brief: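 Here the cytotoxicity of library compounds is measured in SBE-bla HEK 293T cells treated for 5 hr, using CellTiter-Glo added to wells already read for the beta-lactamase reporter.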

[7] = qHTS assay to identify small molecule agonists of the TGF-beta/Smad signaling pathway (AID 1346859; active = well fitted activation curve with a large enough effect in the signal ratio in the repeat runs, not every such curve was filed as active; the % refers to the signal ratio; note: series mostly up to about 77 µM)
Method in brief: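 Screening used HEK 293T SBE-bla cells at 4,000/well. Test agents: 5 hr, 37 C. Detection: FRET substrate, 2 hr RT, then excitation 405 nm with emissions at 460 and 530 nm.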

[8] = target: Thyrotropin-releasing hormone receptor (Homo sapiens) (UniProt P34981); experiment: qHTS assay to identify small molecule antagonists of the thyrotropin-releasing hormone receptor (TRHR) signaling pathway (AID 1346877; active = well fitted inhibition curve with a large enough effect in the repeat runs, not every such curve was filed as active; note: series mostly up to about 51 µM)
Method in brief: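 Overnight-plated (18 h, 37 °C) HEK293 cells expressing TRHR were dye-loaded 2 h, treated with compound, then stimulated with TRH at 1 nM final. Fluorescence intensity was captured every second for 3 min.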

[9] = target: Thyrotropin-releasing hormone receptor (Homo sapiens) (UniProt P34981); experiment: qHTS assay to identify small molecule agonists of the thyrotropin-releasing hormone receptor (TRHR) signaling pathway (AID 1346891; calls by dose curve; note: series mostly up to about 58 µM)
Method in brief: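 Readout was intracellular calcium fluorescence in TRHR-Hek293 cells. Cells were incubated 18 h, dye-loaded 2 h at 37 °C, and treated with compound in agonist mode.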

[10] = qHTS assay to identify small molecule antagonists of the progesterone receptor (PR) signaling pathway - cell viability counter screen (AID 1346798); note: nearly all actives have a fitted effect of over 50% in size; note: potency is the fitted concentration of half-maximal effect; for activity change, negative = cytotoxicity: series mostly up to about 92 µM
Method in brief: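 In the same plates used for the beta-lactamase readout, cell viability of compound- and R5020-treated PR-UAS-bla HEK293T cells (16 hr, 37C) was assessed by CellTiter-Glo luminescence.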
% is set by controls: 0 for no effect and ±100 for the full control effect.

Thyrotropin-releasing hormone receptor (Homo sapiens), sequence (P34981 whole entry, looked up): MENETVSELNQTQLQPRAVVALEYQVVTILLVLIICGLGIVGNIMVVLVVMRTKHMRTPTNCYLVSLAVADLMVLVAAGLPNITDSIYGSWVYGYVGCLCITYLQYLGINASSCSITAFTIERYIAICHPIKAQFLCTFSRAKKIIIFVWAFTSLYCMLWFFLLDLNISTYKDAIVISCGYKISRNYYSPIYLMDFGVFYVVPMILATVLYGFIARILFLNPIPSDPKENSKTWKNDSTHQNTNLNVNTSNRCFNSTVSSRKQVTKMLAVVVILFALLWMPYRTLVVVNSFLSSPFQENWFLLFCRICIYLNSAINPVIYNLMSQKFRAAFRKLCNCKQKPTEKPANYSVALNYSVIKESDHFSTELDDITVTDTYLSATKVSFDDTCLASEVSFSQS
Progesterone receptor (Homo sapiens), sequence (P06401 whole entry, looked up): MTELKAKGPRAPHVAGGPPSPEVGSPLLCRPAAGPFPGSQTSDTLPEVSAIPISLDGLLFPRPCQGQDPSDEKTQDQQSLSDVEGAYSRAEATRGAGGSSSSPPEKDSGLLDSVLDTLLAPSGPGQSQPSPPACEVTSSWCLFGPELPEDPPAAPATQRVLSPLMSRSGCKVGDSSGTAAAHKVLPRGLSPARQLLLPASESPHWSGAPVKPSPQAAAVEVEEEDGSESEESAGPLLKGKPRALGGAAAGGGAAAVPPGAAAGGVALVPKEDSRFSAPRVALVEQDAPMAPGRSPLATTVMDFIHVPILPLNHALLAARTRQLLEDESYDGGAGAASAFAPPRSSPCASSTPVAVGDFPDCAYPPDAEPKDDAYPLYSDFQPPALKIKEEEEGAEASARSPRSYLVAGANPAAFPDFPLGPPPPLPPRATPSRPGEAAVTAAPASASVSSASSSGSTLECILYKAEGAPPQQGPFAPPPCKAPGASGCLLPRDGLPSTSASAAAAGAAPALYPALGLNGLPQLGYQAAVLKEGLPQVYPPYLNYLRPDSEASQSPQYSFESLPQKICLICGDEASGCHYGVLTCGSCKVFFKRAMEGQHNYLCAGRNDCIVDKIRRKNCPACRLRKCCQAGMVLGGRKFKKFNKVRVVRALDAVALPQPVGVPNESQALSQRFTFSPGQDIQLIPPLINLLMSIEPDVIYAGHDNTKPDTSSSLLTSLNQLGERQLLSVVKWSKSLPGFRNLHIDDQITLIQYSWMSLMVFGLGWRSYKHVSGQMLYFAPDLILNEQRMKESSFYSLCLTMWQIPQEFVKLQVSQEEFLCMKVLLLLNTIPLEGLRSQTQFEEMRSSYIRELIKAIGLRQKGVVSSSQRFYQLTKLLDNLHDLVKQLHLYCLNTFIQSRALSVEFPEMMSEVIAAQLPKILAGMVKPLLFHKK

CCCCCCCCCCCCCOC(=O)CCSCCC(=O)OCCCCCCCCCCCCC
active: Potency [2] 644 nM
inactive: activity change, negative = cytotoxicity [1] -1.3% [at 19 µM] | activity change, negative = inhibition [3] 5.83% [at 18.9 µM] | activity change, negative = cytotoxicity [4] 36.2% [at 19 µM] | viability change, negative = cytotoxic [5] 16.1% [at 15.8 µM] | activity change, negative = cytotoxicity [6] -1.41% [at 15.8 µM] | activation [7] 1.33% [at 15.8 µM] | activity, negative = inhibition [8] 4.46% [at 10.5 µM] | activation [9] 0.934% [at 11.8 µM]

CCC1CCC(CCC(=O)O)C1 (configuration not stated)
inactive: Potency [1] | Potency [2] | Potency [10] | outcome [5] | Potency [6] | Potency [7] | outcome [8] | outcome [9]

O=C1OC(=O)c2c(Br)c(Br)c(Br)c(Br)c21
inactive: Potency [1] | Potency [2] | Potency [10] | Potency [4] | outcome [5] | Potency [6] | Potency [7] | outcome [8] | outcome [9]

COc1ccc(-n2nc(C(F)F)cc2-c2ccc(S(C)=O)cc2)cc1 (configuration not stated)
inactive: Potency [1] | Potency [2] | Potency [10] | Potency [4] | outcome [5] | Potency [6] | outcome [8] | outcome [9]

Cc1ccc2c(c1)CCCN2
inactive: Potency [1] | Potency [2] | Potency [3] | outcome [5] | Potency [6] | Potency [7] | outcome [8] | outcome [9]

Nc1nc2ccc(OC(F)(F)F)cc2s1
inactive: Potency [1] | Potency [2] | Potency [10] | Potency [4] | outcome [5] | Potency [6] | Potency [7]

CNS(=O)(=O)c1cc(C(=O)N2CCC(CCN3C4CCC3CC(n3c(C)nc5ccccc53)C4)(c3cccc(F)c3)CC2)c(Cl)cc1F (configuration not stated)
active: Potency [10] 24.3 µM | Potency [4] 5.45 µM
inactive: Potency [1] | Potency [2] | outcome [5] | Potency [6]

CN(C)CC/C=C1\c2ccccc2Sc2ccc(Cl)cc21
active: Potency [3] 21.1 µM
inactive: Potency [1] | Potency [2] | outcome [5] | Potency [6] | Potency [7] | outcome [8] | outcome [9]

CCSC(=O)N(CC)CC
inactive: Potency [1] | Potency [2] | Potency [3] | Potency [4] | outcome [5] | Potency [6] | Potency [7] | outcome [8] | outcome [9]

CCCOC(=O)c1c(Cl)c(Cl)c(Cl)c(Cl)c1C(=O)OCCC
active: Potency [3] 17.2 µM
inactive: Potency [1] | Potency [2] | Potency [4] | Potency [6] | Potency [7] | outcome [8] | outcome [9]

CCN(CC)c1cccc(O)c1
inactive: Potency [1] | Potency [2] | Potency [10] | Potency [4] | outcome [5] | Potency [6] | outcome [8] | outcome [9]

COc1cc(OC)c2ccc(=O)oc2c1
inactive: Potency [1] | Potency [2] | Potency [10] | Potency [4] | outcome [5] | Potency [6] | Potency [7]

CC(C)N=C=NC(C)C
inactive: Potency [1] | Potency [2] | Potency [3] | Potency [4] | outcome [5] | Potency [6] | Potency [7] | outcome [8] | outcome [9]

CC(C)(C)C1(CCc2ccc(Cl)cc2)CO1 (configuration not stated)
inactive: Potency [1] | Potency [2] | Potency [10] | Potency [4] | outcome [5] | Potency [6] | Potency [7] | outcome [8] | outcome [9]

CC1CCCO1 (configuration not stated)
inactive: Potency [1] | Potency [2] | Potency [10] | Potency [4] | outcome [5] | Potency [6] | Potency [7] | outcome [8] | outcome [9]

CCN(Cc1cccc(S(=O)(=O)O)c1)c1ccc(C(=C2C=CC(=[N+](CC)Cc3cccc(S(=O)(=O)O)c3)C=C2)c2ccc(O)cc2S(=O)(=O)[O-])cc1
inactive: Potency [2] | Potency [3] | Potency [4] | Potency [7]
active: Potency [1] 16.6 µM

CCOC(=O)N1CCC(Nc2ccc(Cl)cc2N)CC1
inactive: Potency [1] | Potency [2] | Potency [10] | Potency [4] | outcome [5] | Potency [6] | Potency [7] | outcome [8] | outcome [9]

Cc1cc([N+](=O)[O-])ccc1N
active: Potency [1] 47.9 µM
inactive: Potency [2] | Potency [4] | outcome [5] | Potency [6] | Potency [7]

CC(C)COC(=O)c1ccc(O)cc1
inactive: Potency [1] | Potency [2] | Potency [10] | outcome [5] | Potency [6] | Potency [7] | outcome [8] | outcome [9]

O=C1c2ccccc2C(=O)c2c(O)ccc(O)c21
inactive: Potency [1] | Potency [2] | Potency [3] | Potency [4] | Potency [6] | outcome [8] | outcome [9]

CC(=O)OCC(C)C
inactive: Potency [1] | Potency [2] | Potency [3] | Potency [4] | outcome [5] | Potency [6] | Potency [7] | outcome [8] | outcome [9]

COc1cc(S(=O)(=O)Nc2ccccc2)c(OC)cc1N
inactive: Potency [1] | Potency [3] | Potency [10] | outcome [5] | Potency [6] | Potency [7] | outcome [8] | outcome [9]

Cc1c[nH]c2ccccc12
inactive: Potency [1] | Potency [3] | Potency [10] | Potency [4] | outcome [5] | Potency [6] | Potency [7] | outcome [8] | outcome [9]

O=P(O)(O)Oc1ccccc1
inactive: Potency [1] | Potency [3] | Potency [10] | Potency [4] | outcome [5] | Potency [6] | Potency [7] | outcome [8] | outcome [9]

CCN(CC)CCOC(=O)C(c1ccccc1)c1ccccc1
inactive: Potency [1] | Potency [3] | Potency [10] | Potency [4] | outcome [5] | Potency [6] | Potency [7] | outcome [8] | outcome [9]

c1ccc(CNc2ncnc3c2ncn3C2CCCCO2)cc1 (configuration not stated)
inactive: Potency [1] | Potency [3] | Potency [10] | outcome [5] | Potency [6] | Potency [7]
